# An excerpt weighted towards active compounds, which were near 0.25% of everything screened.
# BCR signal inh: chronic active BCR signaling inhibition; ABC-DLBCL IkBa-CBG/CBR reporter, luminescence ratio, 4 h; Potency, µM (top dose mostly 46.1 µM), usual class: inhibitors; 340,000 tested, 0.05% active; AID 493014; active = well fitted inhibition curve with a large enough effect in the signal ratio, with a control signal flat, not every such curve was filed as active; inconclusive = small, poorly fitted or top-dose-only effect, or effect the other way, or a change in a side signal; the % refers to the signal ratio
#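 Compounds up to 46 uM were incubated four hours with TMD8 cells whose green CBG68 luciferase is fused to IkappaBalpha; red CBR luminescence normalised the signal, and concentration-effect curves were fitted to fusion, red and ratio data.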
# Giardia killer: Giardia lamblia killing; Giardia lamblia trophozoite viability; activity change, % at 7.66 µM, hits read low; 340,000 tested, 0.15% active; in the data active = activity change below about -80%; inconclusive = between about -30% and that limit;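 note: parasites exposed to compound for two days anaerobically before the ATP read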
#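 ATP-content bioluminescence gauges trophozoite survival. Cells (100/well) receive compound and incubate anaerobically for 48 hrs at 37 deg C; detection reagent follows for 15-30 min at room temperature.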
# TCR act: T cell receptor activation; Potency, µM (top dose mostly 9.22 µM), most hits filed as activators; 330,000 tested, under 10 active; primary human leukocytes, anti-CD3, IL-2 HTRF, 48 h
#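 1) Mix primary human leukocytes, a-CD3 beads and compound. 2) Incubate 48 hr. 3) Add HTRF IL-2 reagents (a-IL-2-K, a-IL-2-d2).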
# Integrin act MD: activates integrin-mediated alleviation for muscular dystrophy; alpha7betagal myoblasts, beta-gal FDG fluorescence, 48 h; Potency, µM (titrated, usually from 38.3 µM), actives largely listed as activators; 350,000 tested, 0.064% active; AID 624291; note: nearly all actives have a fitted effect of over 60% in size
#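 Alpha7betagal+/- myoblasts (passage 13) were plated 16-24 hr, then exposed to compounds (1:260 dilution of DMSO stock) for 48 hours at 37C. After MPER lysis, β-galactosidase reporter activity was read as FDG fluorescence (ex 480/em 540) after 30 minutes.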
# Numbers stand for hits; i = inactive; ? = inconclusive; nt = no result shown; [ ] = remark or other dose. Unless noted, calls come from the whole dose curve; as a rule, active = well fitted curve in the direction sought with a large enough effect; inconclusive = small, poorly fitted or top-dose-only effect, or another doubt; inactive = no such curve, though single readings can be large; an effect the other way counts as inactive or inconclusive.
SMILES,BCR signal inh,Giardia killer,TCR act,Integrin act MD
O=C(CCNS(=O)(=O)c1ccc(Br)cc1)NCC(c1cccs1)N1CCOCC1 (stereo not drawn),nt,nt,nt,i
O=C(Nc1nc2cc3c(cc2s1)OCCO3)C1=COCCO1,?,-86.3,i,i
COc1cc(C=C2CN(C)C(=O)C2=O)ccc1O,nt,nt,nt,i
COc1cccc(-c2nnc(NC(=O)c3cccc(F)c3)o2)c1,?,i,i,i
Cc1ccc(N2C(=O)N(Cc3cc(=O)n4ccccc4n3)c3ccccc3S2(=O)=O)cc1Cl,i,nt,nt,nt
COc1ccc(OC)c(Nc2c3ccccc3nc3ccccc23)c1,?,i,i,i
COc1ccc(N2CCN(C(CNS(=O)(=O)c3ccc(OC)c(C)c3)c3ccco3)CC2)cc1 (stereo not drawn),i,nt,nt,nt
CNc1nnc(SCC(=O)c2cc(C)n(C3CC3)c2C)s1,i,i,i,13µM
COC(=O)c1cc2c(n1S(=O)(=O)c1ccc(C)cc1)C(=O)C(=O)c1[nH]cc(C(=O)OCc3ccccc3)c1-2,nt,i,i,i
Cc1cc(C)c2c(N)c(C(=O)Nc3ncc(C)s3)sc2n1,?,-107.6,i,i
O=C(O)CCn1cc(/C=C2/NC(=S)N(c3ccccc3)C2=O)c(-c2ccccc2)n1,?,i,i,20µM
CC(=O)N1CCN(c2ccc(NC(=O)c3ccco3)cc2Cl)CC1,?,i,i,i
CCOC(=O)c1c(-c2ccccc2)oc2ccc(OC)cc12,?,?,i,i
Cc1ncc([N+](=O)[O-])n1CCOC(=O)c1cc(Cl)cc(Cl)c1N,i,-86,i,?
COc1cc(NC(=O)c2ccc([N+](=O)[O-])o2)ccc1NC(=O)c1cccs1,i,-102.2,i,i
Cc1ccc(NC(=O)c2ccc([N+](=O)[O-])o2)c(C)c1,i,-90,i,i
O=C(Nc1cccnc1)c1coc(=O)c2ccccc12,18µM,i,i,i
CN(C)S(=O)(=O)c1cccc(C(=O)Nc2ccc3c(c2)CCC3)c1,i,i,i,2.82µM
CCC(=O)N1CCN(c2ccc(NC(=O)c3ccc([N+](=O)[O-])o3)cc2Cl)CC1,?,-92.2,i,?
COc1ccc(-c2cc(C(=O)NCc3ccc(F)cc3)c3c(-c4ccc(F)cc4)[nH]nc3n2)cc1OC,i,nt,nt,nt
O=C(O)CCCNC(=O)CCn1nnc2ccccc2c1=O,i,i,i,11.2µM
CCCCc1nc2ccccc2c(N)c1CCC (tested in a mixture with another compound),?,i,i,11µM
CC(=O)c1cccc(NC(=O)CN2C(=O)CN(C)C(=O)c3ccccc32)c1,i,nt,nt,nt
Cc1ccc(CNC(=O)c2ccc(CSCc3ccccc3Cl)o2)cc1,i,nt,nt,nt
Nc1nnc(-c2cccc(F)c2)s1,?,i,i,?
SMILES,BCR signal inh,Giardia killer,TCR act,Integrin act MD
O=C(Nc1nc2ccccc2[nH]1)c1ccc(F)cc1,?,?,i,i
COc1ccc(CNC(=O)c2c(C)oc3c2C(=O)c2ccccc2C3=O)cc1,i,?,i,i
CCC(=O)N1CCN(c2ccc(Cl)cc2NC(=O)c2cccc([N+](=O)[O-])c2)CC1,i,i,i,i
CC(=O)c1ccc(NC(=S)Nc2cccc3ccccc23)cc1,?,i,i,i
O=C(Nc1cccc(NC(=O)c2cccs2)c1)c1ccc([N+](=O)[O-])o1,?,-89.4,i,i
CCc1ccc(/C=C/C(=O)C2C(=O)c3ccccc3C2=O)cc1,?,-82,i,i
O=C(NC(=S)N1CCOCC1)c1ccc([N+](=O)[O-])cc1,23.1µM,i,i,i
COc1ccc(C(=O)Nc2ccc(-c3cc(C(F)(F)F)nn3-c3ccccc3)cc2)cc1OC,i,nt,nt,nt
c1ccc(-c2ccc(-c3nc(-c4ccccn4)no3)cc2)cc1,i,?,i,i
Cc1cc(Br)ccc1NC(=O)c1sc2ncn(Cc3ccccc3Cl)c(=O)c2c1C,i,nt,nt,nt
COc1cccc(N2CC(NC(=O)c3ccco3)CC2=O)c1 (stereo not drawn),i,nt,nt,nt
O=c1oc2c(-c3cccc(F)c3)cc(O)cc2s1,i,i,i,3.98µM
O=C(/C=C/c1ccccc1)C1C(=O)c2ccccc2C1=O,?,?,i,i
Cc1ncc([N+](=O)[O-])n1CCOC(=O)Nc1ccc([N+](=O)[O-])cc1,?,-83,i,i
COc1ccc(OC)c(Nc2c3c(nc4ccccc24)CCC3)c1,16µM,i,i,i
CCCCNc1nnc(SCC(=O)c2c(N)n(CCC)c(=O)[nH]c2=O)s1,i,i,nt,4µM
CCN1CCN(c2ccc(NC(=O)c3ccc([N+](=O)[O-])o3)cc2Cl)CC1,?,?,i,i
COc1cc(/C=C2\OC(=O)c3c(OC)cccc32)ccc1O,9.2µM,i,i,i
Cc1ccnc(NC(=O)c2ccc(OCC3CCCO3)cc2)c1 (stereo not drawn),?,-84.5,i,i
Cc1cnc([N+](=O)[O-])n1CCOC(=O)NC(=O)c1ccc(F)cc1,i,?,i,?
CN(C)S(=O)(=O)c1ccc(C(=O)Nc2nc3ccccc3[nH]2)cc1,?,i,i,8.9µM
COCc1ccc(C(=O)NC2CCSc3ccccc32)cc1 (stereo not drawn),i,i,i,?
CC1CCN(S(=O)(=O)c2ccc(S(=O)(=O)N3CCCC3)cc2)CC1,i,i,i,8.91µM
Cc1cccc(Nc2c3c(nc4ccccc24)CCC3)c1,i,i,i,i
Cc1oc2c(c1C(=O)NCc1cccnc1)C(=O)c1ccccc1C2=O,?,-86,i,i
SMILES,BCR signal inh,Giardia killer,TCR act,Integrin act MD
Cc1ncc([N+](=O)[O-])n1CCOC(=O)C12CC3CC(CC(C3)C1)C2,i,?,i,i
CCOC(=O)/C(C(N)=NCCO)=C(/O)c1ccccc1,i,i,i,12.6µM
COC(=O)c1sc2nc(C)cc(C)c2c1N,?,i,nt,i
CC(=O)c1ccc(NC(=O)CN(C)S(=O)(=O)c2cc3c(cc2Cl)NC(=O)CO3)cc1,i,nt,nt,nt
CCc1ccccc1NC(=S)N=Nc1c(O)n(C)c2ccc(S(=O)(=O)N3CCOCC3)cc12,18.4µM,i,i,i
CCOc1ccccc1Nc1sc(C(=O)c2ccccc2)c(N)c1S(=O)(=O)c1ccc(C)cc1,i,nt,nt,nt
O=C(NCc1ccc2c(c1)OCO2)c1cc([N+](=O)[O-])ccc1N1CCCCC1,23µM,i,i,i
Cc1ccc(Nc2nc(NCc3ccco3)nc3nccnc23)cc1C,nt,i,nt,nt
Cc1nc2c([nH]1)C1(CCN(Cc3ccccc3)CC1)C(C#N)=C(N)O2,i,i,i,13µM
COC(=O)/C(=C\c1ccc([N+](=O)[O-])o1)NC(=O)c1ccccc1,i,?,i,i
CC(C)CC1NC(=O)N(CC(=O)N2c3ccccc3NC(=O)C2(C)C)C1=O (stereo not drawn),i,i,i,5.62µM
CCOC(=O)c1ccc(S(=O)(=O)N2CCN(c3nc(-c4ccccc4)nc4ccccc34)CC2)cc1,nt,i,nt,nt
Cc1ccc(C(=O)c2cc([N+](=O)[O-])ccc2N2CCCCC2)cc1,23µM,i,i,i

# Screening data: PubChem, National Center for Advancing Translational Sciences (NCATS)
